Experimental data reported in the supplement of paper PMC10849652.
Of roughly 7,900 targets only a part is listed; those with a hit were picked by preference. About 0.6% of all pairs of compound and target were hits. Unmarked numbers belong to inactive results.

Legend:
Experiment in all cases: log2 fold change, soluble protein after heating vs DMSO (PISA); higher = thermal stabilisation; K562 cells, 10 uM, 30 min; active = over 0.2 and 3.5 SD of the protein, either way, in both replicates (recomputed)
[1] = compound: CS(=O)(=O)c1ccc(-c2cnc(N)c(C(=O)Nc3ccccc3)n2)cc1
Summary of the method: (§1)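 Quantification of soluble protein used TMTpro 16plex LC-MS/MS, with channel sums equalised. Samples were the supernatant after 21,000xg for 90 min of pooled aliquots from K562 cells (2×10^6 cells/mL) treated with 10 μM compound for 30 min, heated for 3 min over 48°C-58°C, and extracted in PBS with 0.5% NP-40 at 4°C. Values, from duplicates, describe thermal stability against control samples on a log2 fold-change scale.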

[2] = compound: C[C@@H](Oc1cc(-c2cnn(C3CCNCC3)c2)cnc1N)c1c(Cl)ccc(F)c1Cl [crizotinib]
Summary of the method: as §1

[3] = compound: C[C@@H]1COCCN1C2=NC(=NC(=C2)C3(CC3)S(=O)(=O)C)C4=C5C=CNC5=CC=C4
Summary of the method: as §1

[4] = compound: Cc1cc(Nc2cc(CN3CCOCC3)c3nc(C)c(Cc4ccc(Cl)cc4F)n3n2)n[nH]1 [gandotinib]
Summary of the method: as §1

[5] = compound: Cc1cc(Nc2cc(N3CCN(C)CC3)nc(Sc3ccc(NC(=O)C4CC4)cc3)n2)n[nH]1 [tozasertib]
Summary of the method: as §1

[6] = compound: Cc1ccc(-n2nc(C(C)(C)C)cc2NC(=O)Nc2ccc(OCCN3CCOCC3)c3ccccc23)cc1 [doramapimod]
Summary of the method: as §1

[7] = compound: Cc1ccc(C(=O)N(CCCN)[C@@H](c2nc3cc(Cl)ccc3c(=O)n2Cc2ccccc2)C(C)C)cc1 [ispinesib]
Summary of the method: as §1

[8] = compound: Cc1ccc(NC(=O)c2ccc(CN3CC[C@H](N(C)C)C3)c(C(F)(F)F)c2)cc1Nc1nccc(-c2cncnc2)n1 [bafetinib]
Summary of the method: as §1

[9] = compound: Cc1cccc(CC(=O)N2CCc3c2ccc(-c2cn(C)c4ncnc(N)c24)c3F)n1
Summary of the method: as §1

[10] = compound: Cc1cn(-c2cc(NC(=O)c3ccc(C)c(Nc4nccc(-c5cccnc5)n4)c3)cc(C(F)(F)F)c2)cn1 [nilotinib]
Summary of the method: as §1

[11] = compound: Cc1nc(Nc2n[nH]c3c2CN(C(=O)N[C@H](CN(C)C)c2ccccc2)C3(C)C)c2sccc2n1
Summary of the method: as §1

[12] = compound: Cc1ncc(-c2ccnc(Nc3ccc(S(C)(=O)=O)cc3)n2)n1C(C)C
Summary of the method: as §1

[13] = compound: Cn1cc(-c2ccc3nnc(C(F)(F)c4ccc5ncccc5c4)n3n2)cn1
Summary of the method: as §1

[14] = compound: Cn1cncc1[C@@](N)(c1ccc(Cl)cc1)c1ccc2c(c1)c(-c1cccc(Cl)c1)cc(=O)n2C [tipifarnib]
Summary of the method: as §1

[15] = compound: FC(F)(F)c1ccc(/C=C/c2nc(COc3ccc(CCCCn4ccnn4)cc3)co2)cc1 [mubritinib]
Summary of the method: as §1

[16] = compound: C[C@H](C1=CC=C(C=C1)C(=O)NC2=C3C=CNC3=NC=C2)N
Summary of the method: as §1

[17] = compound: C[C@H](Nc1ncnc2nc[nH]c12)c1cc2cccc(Cl)c2c(=O)n1-c1ccccc1 [duvelisib]
Summary of the method: as §1

[18] = compound: Cc1cc(SCc2sc(-c3ccc(C(F)(F)F)cc3)nc2C)ccc1OCC(=O)O
Summary of the method: as §1

[19] = compound: Cc1nc(Nc2ncc(C(=O)Nc3c(C)cccc3Cl)s2)cc(N2CCN(CCO)CC2)n1 [dasatinib]
Summary of the method: as §1

[20] = compound: Cn1cc(-c2ccc3c(c2)CCN3C(=O)Cc2cccc(C(F)(F)F)c2)c2c(N)ncnc21
Summary of the method: as §1

Sequence of UniProt O95628 (O95628 whole entry, looked up): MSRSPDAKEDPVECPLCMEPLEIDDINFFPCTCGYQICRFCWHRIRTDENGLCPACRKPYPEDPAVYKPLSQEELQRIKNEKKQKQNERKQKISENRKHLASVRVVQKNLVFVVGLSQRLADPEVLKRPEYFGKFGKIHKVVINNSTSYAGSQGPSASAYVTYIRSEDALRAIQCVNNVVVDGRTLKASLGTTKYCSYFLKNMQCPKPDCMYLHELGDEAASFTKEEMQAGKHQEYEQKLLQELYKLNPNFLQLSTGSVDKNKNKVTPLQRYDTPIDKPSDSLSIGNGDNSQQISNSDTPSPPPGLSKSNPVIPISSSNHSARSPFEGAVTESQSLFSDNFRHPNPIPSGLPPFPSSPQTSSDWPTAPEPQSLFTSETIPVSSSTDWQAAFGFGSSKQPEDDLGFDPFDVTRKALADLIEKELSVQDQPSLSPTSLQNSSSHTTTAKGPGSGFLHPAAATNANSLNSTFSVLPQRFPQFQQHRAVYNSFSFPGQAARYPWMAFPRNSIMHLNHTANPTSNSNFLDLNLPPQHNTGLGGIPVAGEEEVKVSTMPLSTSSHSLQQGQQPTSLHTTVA
Sequence of UniProt P48729 (P48729 whole entry, looked up): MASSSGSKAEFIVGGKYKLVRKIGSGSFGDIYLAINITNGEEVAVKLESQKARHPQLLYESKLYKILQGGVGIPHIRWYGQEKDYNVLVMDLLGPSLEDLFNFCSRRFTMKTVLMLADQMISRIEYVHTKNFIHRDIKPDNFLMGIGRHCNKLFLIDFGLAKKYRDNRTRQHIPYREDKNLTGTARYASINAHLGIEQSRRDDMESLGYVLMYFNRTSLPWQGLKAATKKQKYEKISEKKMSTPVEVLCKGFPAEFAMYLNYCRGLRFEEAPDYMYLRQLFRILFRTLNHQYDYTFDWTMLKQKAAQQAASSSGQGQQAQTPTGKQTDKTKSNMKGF
Sequence of UniProt Q9UNS2 (Q9UNS2 whole entry, looked up): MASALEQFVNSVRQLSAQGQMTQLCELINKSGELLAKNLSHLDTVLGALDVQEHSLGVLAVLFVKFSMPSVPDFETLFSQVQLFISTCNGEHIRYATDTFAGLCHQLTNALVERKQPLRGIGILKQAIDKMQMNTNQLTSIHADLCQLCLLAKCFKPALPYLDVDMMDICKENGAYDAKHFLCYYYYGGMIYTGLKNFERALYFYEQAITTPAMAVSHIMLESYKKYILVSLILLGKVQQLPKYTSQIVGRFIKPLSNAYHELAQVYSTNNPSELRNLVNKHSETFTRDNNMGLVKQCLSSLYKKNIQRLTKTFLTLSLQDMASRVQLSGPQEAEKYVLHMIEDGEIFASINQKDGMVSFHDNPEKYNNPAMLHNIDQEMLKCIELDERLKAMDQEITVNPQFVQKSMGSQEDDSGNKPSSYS
Sequence of UniProt Q6UUV7 (Q6UUV7 whole entry, looked up): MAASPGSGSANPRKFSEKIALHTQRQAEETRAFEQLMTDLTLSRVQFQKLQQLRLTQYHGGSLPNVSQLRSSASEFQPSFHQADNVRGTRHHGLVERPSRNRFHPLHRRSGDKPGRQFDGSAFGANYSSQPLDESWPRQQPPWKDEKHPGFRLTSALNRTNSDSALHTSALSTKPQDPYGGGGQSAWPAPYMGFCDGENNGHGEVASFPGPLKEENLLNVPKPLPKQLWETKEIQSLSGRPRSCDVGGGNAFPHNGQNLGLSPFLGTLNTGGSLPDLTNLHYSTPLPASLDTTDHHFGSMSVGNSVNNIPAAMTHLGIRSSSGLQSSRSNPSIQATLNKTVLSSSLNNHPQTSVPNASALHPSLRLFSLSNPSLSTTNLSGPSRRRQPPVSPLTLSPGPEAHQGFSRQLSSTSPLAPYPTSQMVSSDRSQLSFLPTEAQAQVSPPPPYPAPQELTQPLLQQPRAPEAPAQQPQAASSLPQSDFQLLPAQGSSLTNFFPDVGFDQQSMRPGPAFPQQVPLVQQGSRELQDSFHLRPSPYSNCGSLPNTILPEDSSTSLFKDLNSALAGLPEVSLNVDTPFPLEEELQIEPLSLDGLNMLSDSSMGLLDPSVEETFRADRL
Sequence of UniProt O75956 (O75956 whole entry, looked up): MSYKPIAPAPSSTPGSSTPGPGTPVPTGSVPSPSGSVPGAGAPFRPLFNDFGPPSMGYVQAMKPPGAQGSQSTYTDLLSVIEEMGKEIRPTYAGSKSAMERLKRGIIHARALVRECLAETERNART
Sequence of UniProt Q8N4S0 (Q8N4S0 whole entry, looked up): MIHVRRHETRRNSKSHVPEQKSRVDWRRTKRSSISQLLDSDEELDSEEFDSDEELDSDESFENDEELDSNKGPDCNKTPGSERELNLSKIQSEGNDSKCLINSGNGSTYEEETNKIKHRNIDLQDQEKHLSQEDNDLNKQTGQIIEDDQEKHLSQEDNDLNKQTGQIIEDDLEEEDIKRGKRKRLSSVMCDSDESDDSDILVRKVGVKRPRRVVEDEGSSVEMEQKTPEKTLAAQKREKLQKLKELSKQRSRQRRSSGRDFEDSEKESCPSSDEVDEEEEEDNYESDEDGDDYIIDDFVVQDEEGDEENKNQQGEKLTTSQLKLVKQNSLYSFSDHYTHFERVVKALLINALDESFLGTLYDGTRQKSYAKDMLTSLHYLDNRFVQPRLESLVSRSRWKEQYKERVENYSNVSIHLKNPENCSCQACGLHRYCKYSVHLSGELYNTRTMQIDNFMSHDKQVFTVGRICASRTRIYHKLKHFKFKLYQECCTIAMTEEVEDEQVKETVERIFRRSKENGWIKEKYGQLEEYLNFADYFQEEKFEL
Sequence of UniProt Q96GV9 (Q96GV9 whole entry, looked up): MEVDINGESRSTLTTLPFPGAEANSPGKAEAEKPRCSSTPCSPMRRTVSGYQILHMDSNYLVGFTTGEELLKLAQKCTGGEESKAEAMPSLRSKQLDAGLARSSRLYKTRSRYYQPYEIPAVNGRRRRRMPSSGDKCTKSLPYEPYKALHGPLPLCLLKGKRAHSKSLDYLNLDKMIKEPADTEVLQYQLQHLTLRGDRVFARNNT
Sequence of UniProt P30305 (P30305 whole entry, looked up): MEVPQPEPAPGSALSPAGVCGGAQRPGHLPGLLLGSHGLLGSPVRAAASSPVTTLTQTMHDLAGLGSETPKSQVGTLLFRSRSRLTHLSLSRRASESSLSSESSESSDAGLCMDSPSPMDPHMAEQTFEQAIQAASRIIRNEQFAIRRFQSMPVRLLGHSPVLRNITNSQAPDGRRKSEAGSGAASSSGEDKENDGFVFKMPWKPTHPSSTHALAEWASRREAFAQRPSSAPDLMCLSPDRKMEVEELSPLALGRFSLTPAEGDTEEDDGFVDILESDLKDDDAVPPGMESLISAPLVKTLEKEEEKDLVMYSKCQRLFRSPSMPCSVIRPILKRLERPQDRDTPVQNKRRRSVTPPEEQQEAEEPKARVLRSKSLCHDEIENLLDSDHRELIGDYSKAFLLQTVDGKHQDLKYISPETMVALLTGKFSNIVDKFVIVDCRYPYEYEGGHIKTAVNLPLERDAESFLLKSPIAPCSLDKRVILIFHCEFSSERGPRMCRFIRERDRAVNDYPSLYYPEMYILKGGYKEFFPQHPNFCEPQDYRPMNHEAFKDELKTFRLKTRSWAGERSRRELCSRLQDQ
Sequence of UniProt Q9UBY8 (Q9UBY8 whole entry, looked up): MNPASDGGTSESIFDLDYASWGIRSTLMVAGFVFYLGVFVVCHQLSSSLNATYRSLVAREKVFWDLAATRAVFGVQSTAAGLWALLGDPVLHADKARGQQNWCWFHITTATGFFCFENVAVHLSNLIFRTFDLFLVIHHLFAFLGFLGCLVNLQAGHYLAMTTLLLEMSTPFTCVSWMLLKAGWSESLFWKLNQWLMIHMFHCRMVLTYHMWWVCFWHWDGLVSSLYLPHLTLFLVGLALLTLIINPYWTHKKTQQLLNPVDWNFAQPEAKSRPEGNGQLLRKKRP
Sequence of UniProt P51911 (P51911 whole entry, looked up): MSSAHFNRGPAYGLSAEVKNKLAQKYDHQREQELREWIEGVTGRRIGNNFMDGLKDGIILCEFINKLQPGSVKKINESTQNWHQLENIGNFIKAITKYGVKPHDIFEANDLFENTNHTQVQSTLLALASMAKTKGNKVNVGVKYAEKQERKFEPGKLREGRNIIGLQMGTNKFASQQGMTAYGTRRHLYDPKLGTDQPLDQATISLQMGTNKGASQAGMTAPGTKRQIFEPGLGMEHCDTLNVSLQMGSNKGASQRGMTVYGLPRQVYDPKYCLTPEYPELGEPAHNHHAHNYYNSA
Sequence of UniProt Q92828 (Q92828 whole entry, looked up): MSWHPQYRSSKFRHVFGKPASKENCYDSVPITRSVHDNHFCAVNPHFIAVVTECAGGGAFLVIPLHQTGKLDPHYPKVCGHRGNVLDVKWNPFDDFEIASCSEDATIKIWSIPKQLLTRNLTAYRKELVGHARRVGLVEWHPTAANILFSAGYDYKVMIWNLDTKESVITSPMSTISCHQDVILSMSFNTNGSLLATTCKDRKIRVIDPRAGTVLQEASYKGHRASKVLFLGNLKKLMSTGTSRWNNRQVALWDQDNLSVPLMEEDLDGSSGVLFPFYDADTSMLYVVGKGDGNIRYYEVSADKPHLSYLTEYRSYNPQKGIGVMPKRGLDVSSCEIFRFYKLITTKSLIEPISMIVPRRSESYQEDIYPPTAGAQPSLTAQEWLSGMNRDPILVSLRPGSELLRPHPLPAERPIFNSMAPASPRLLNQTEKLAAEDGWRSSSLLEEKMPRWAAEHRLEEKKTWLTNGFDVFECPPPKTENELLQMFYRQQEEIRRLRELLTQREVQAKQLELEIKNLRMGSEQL
Sequence of UniProt Q96MX0 (Q96MX0 whole entry, looked up): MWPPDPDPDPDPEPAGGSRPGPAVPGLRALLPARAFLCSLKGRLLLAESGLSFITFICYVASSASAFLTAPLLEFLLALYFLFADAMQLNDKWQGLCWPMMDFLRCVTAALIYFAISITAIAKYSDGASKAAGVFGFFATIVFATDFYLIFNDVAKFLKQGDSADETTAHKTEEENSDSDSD
Sequence of UniProt Q9NRR8 (Q9NRR8 whole entry, looked up): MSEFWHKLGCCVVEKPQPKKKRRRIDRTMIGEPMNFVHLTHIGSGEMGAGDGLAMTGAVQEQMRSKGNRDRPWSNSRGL
Sequence of UniProt A8MTT3 (A8MTT3 whole entry, looked up): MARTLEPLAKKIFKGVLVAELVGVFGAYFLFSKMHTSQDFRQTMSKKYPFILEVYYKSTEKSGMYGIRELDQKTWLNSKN

Row | Target | log2 fold change [1] | log2 fold change [2] | log2 fold change [3] | log2 fold change [4] | log2 fold change [5] | log2 fold change [6] | log2 fold change [7] | log2 fold change [8] | log2 fold change [9] | log2 fold change [10] | log2 fold change [11] | log2 fold change [12] | log2 fold change [13] | log2 fold change [14] | log2 fold change [15] | log2 fold change [16] | log2 fold change [17] | log2 fold change [18] | log2 fold change [19] | log2 fold change [20]
1 | COPS3 isoform 2 (UniProt Q9UNS2) | 0.054 | 0.046 | 0.116 | -0.084 | -0.165 | 0.028 | -0.371 | -0.19 | -0.295 | -0.041 | 0.227 | -0.194 | 0.418 | 0.029 | 0.138 |  |  |  |  | 
2 | CDC42SE1 (UniProt Q9NRR8) | 0 | -0.099 | 0.16 |  | -0.106 | -0.06 | -0.341 | -0.37 |  | 0.055 | 0.055 | -0.155 | -0.002 | -0.01 | -0.065 | -0.031 | 0.029 | -0.04 | -0.022 | 0.107
3 | CCDC57 (UniProt Q2TAC2) | -0.026 | 0.06 | 0.065 |  | 0.04 | -0.035 | -0.034 | -0.025 |  | -0.044 | -0.023 | -0.021 | -0.021 | -0.023 | 0.031 | 0.139 |  |  |  | 0.068
4 | CDKN1B (UniProt P46527) | -0.017 | -0.018 | -0.295 | 0.077 |  | -0.071 | -0.01 | -0.001 | -0.05 | 0.013 | -0.097 | 0.149 | 0.04 | 0.009 | 0.114 | -0.065 | 0.059 | -0.06 | 0.004 | 0.108
5 | CMTM3 (UniProt Q96MX0) | 0.063 | -0.007 | -0.002 | 0.132 | -0.026 | -0.065 |  | 0.05 | -0.078 | -0.056 | -0.007 | 0.013 |  | 0.098 | -0.052 | -0.133 | 0.028 | -0.102 | 0.017 | 0.05
6 | CCND3 (UniProt P30281) |  |  | -0.271 | -0.027 | -0.058 |  | -0.116 | 0.07 | -0.016 |  |  |  | 0.092 | 0.026 | 0.024 | 0.096 | 0.014 | 0.058 | -0.08 | 0.04
7 | CS (UniProt F8VU34) |  |  |  |  |  |  |  | 0.044 |  |  |  |  |  |  |  |  |  |  |  | 
8 | CLINT1 (UniProt Q14677) |  | 0.166 |  |  | 0.074 | 0.154 |  | -0.053 |  | 0.065 | -0.048 | -0.151 |  |  | -0.007 | 0.005 | -0.08 | -0.155 | 0.142 | 0.047
9 | CSNK1A1 isoform 3 (UniProt P48729) |  |  |  |  |  |  |  | 0.224 |  |  |  |  |  | 0.165 | 0.055 |  |  |  |  | 
10 | CCDC82 (UniProt Q8N4S0) |  | 0.148 | -0.174 |  | -0.106 | -0.165 | -0.026 | -0.091 |  | 0.018 | -0.017 | -0.043 | -0.021 | 0.01 | 0.087 | 0.015 | -0.223 | -0.119 | 0.015 | -0.132
11 | CASP7 isoform 3 (UniProt P55210) |  |  | 0.3 | -0.155 |  |  |  | -1.01 (active) | -0.401 | 0.145 | -0.001 | -0.102 |  |  |  |  | -0.024 | -0.271 | -0.239 | 
12 | CNOT4 isoform 9 (UniProt O95628) |  | -0.094 |  | -0.059 | -0.028 | 0.274 | -0.102 | 0.081 | 0.067 | 0.094 | -0.172 | 0 | 0.036 | -0.019 | 0.055 | 0.484 (active) | -0.076 | -0.086 | 0.074 | 0.096
13 | CDC25B isoform 4 (UniProt P30305) | -0.104 |  | -0.216 | 0.122 |  | 0.132 | 0.019 | 0.081 | -0.022 | -0.513 (active) | -0.051 | -0.206 | -0.03 | 0.022 | 0.074 | -0.057 |  |  |  | 0.095
14 | CEBPZOS (UniProt A8MTT3) |  | 0.26 (active) |  | -0.189 | -0.031 | 0.066 | 0.016 | 0.066 | 0.014 | 0.039 | 0.021 | -0.027 | 0.033 | -0.044 | 0.121 |  | 0.055 | -0.013 | 0.009 | 
15 | CNN1 (UniProt P51911) | -0.052 |  | 0.045 | -0.673 (active) | -0.151 |  |  |  | 0.22 | 0.008 | 0 | 0.031 |  | 0.049 | 0.009 | -0.121 |  |  |  | 0.04
16 | CD68 (UniProt P34810) | -0.016 |  |  |  |  |  |  | -0.091 |  |  |  |  |  |  | -0.003 |  |  |  |  | 
17 | CCNT2 (UniProt O60583) | -0.226 |  | -0.148 | -0.065 | -0.291 |  | -0.147 |  | -0.117 | 0.105 | -0.161 | -0.462 | -0.219 | 0.08 | -0.209 |  | -0.107 | 0.047 | -0.02 | 
18 | CRTC3 (UniProt Q6UUV7) | -0.004 |  | 0.177 |  | -0.121 |  | 0.129 | -0.018 |  |  |  |  | -0.019 | -0.302 | -0.168 | 0.071 |  |  |  | -0.002
19 | CORO2A (UniProt Q92828) | -0.085 |  |  | 0.061 | -0.028 |  | -0.046 | 0.021 | 0.015 | -0.047 | -0.052 | -0.049 | -0.255 | -0.005 | 0.048 | 0.101 | 0.061 | 0.023 | -0.066 | -0.017
20 | CLN8 (UniProt Q9UBY8) | -0.006 |  |  | -0.1 | -0.05 |  | -0.15 | -0.209 | -0.662 (active) | 0.051 | -0.11 | -0.083 | 0.266 | 0.003 | -0.08 | 0.161 | 0.049 | -0.09 | 0.032 | 0.258
21 | C5orf30 (UniProt Q96GV9) |  |  | 0.352 |  | -0.24 |  |  |  |  |  |  |  |  | 0.152 |  |  |  |  |  | 
22 | CCDC187, A0A1W2PQX5 |  |  | -0.042 | -0.352 |  |  | 0.274 |  | -0.106 | 0.318 | 0.027 | 0.104 | -0.056 |  |  |  |  |  |  | 
23 | CDK2AP2 (UniProt O75956) |  | 0.213 | 0.173 |  |  | -0.014 | -0.011 | 0 |  | 0.04 | 0.028 | -0.063 | -0.039 |  | 0.028 | -0.015 |  |  |  | -0.022
24 | CLPTM1L (UniProt G5E9Z2) | -0.317 |  | 0.073 | -0.382 | -0.049 |  |  | 0.156 | 0.176 | -0.22 | 0.099 | -0.053 |  |  | 0.047 | 0.067 |  |  |  | 0.037
25 | CASK (UniProt O14936) |  |  |  |  |  | 0.034 |  |  |  |  |  |  |  |  |  |  | 0.049 | -0.039 | 0.096 | 
